“And” between values parts separate entries of the source, which are not always exact repeats. Equal entries are not always repeated. Compounds without any hit were thinned out: in the full panel of roughly 83,000, 20% have a hit.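 Growth was measured after 48 h exposure to one concentration of compound in 96-well plates. Values under 10 count as active.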 The source made the active and inactive calls.
Columns and labels:
Experiment in all cases: NCI-60 one-dose screen, 48 h (100 = growth as untreated, 0 = no growth, -100 = all killed)
Conditions in all cases: 10 µM unless noted
DU-145 prostate = system: DU-145 prostate
K-562 leukemia = system: K-562 leukemia
MALME-3M melanoma = system: MALME-3M melanoma
MDA-MB-231 breast = system: MDA-MB-231 breast
RXF 393 renal = system: RXF 393 renal
SF-268 CNS = system: SF-268 CNS
SF-295 CNS = system: SF-295 CNS
SF-539 CNS = system: SF-539 CNS
UACC-257 melanoma = system: UACC-257 melanoma
M14 melanoma = system: M14 melanoma

Measured: growth

C[C@@H]1CC[C@@H]2[C@@H]1[C@H](OC(=O)/C=C/c1ccccc1)[C@]1(c3ccccc3)C[C@@H](NC(=O)CO)[C@@]2(C)O1
inactive: DU-145 prostate 107% | K-562 leukemia 84.4% | MALME-3M melanoma 98.6% | MDA-MB-231 breast 96.9% | RXF 393 renal 83.2% | SF-268 CNS 93.6% | SF-295 CNS 93.8% | SF-539 CNS 97.9% | UACC-257 melanoma 93% | M14 melanoma 105%

COc1cc(NC2CCCCC2O)c2nc(-c3ccc(Cl)cc3)ccc2c1 (stereo not given)
inactive: DU-145 prostate 95.3% and 95% | K-562 leukemia 44.8% | MALME-3M melanoma 72.5% and 124% | MDA-MB-231 breast 44.6% and 78.1% | RXF 393 renal 39.3% and 67.9% | SF-268 CNS 77.5% and 84% | SF-295 CNS 51.5% and 54.3% | SF-539 CNS 105% and 93.9% | UACC-257 melanoma 101% and 105% | M14 melanoma 45.8% and 79.9%

CCOC(=O)c1c(-c2ccc(C)cc2)c(C#N)c(=O)n(-c2cccc(C(F)(F)F)c2)c1N
inactive: DU-145 prostate 108% | K-562 leukemia 97.8% | MALME-3M melanoma 99.4% | MDA-MB-231 breast 97.9% | RXF 393 renal 101% | SF-268 CNS 97% | SF-295 CNS 100% | SF-539 CNS 97.2% | UACC-257 melanoma 101% | M14 melanoma 106%

COc1ccc(C2Nc3nc(SC)nc(N)c3N=C3c4ccccc4CCC32)cc1 (stereo not given)
inactive: DU-145 prostate 70.9% | K-562 leukemia 84.5% | MALME-3M melanoma 108% | MDA-MB-231 breast 83.5% | RXF 393 renal 122% | SF-268 CNS 73.4% | SF-295 CNS 105% | SF-539 CNS 90.5% | UACC-257 melanoma 122% | M14 melanoma 92.7%

ON=C1CCCCCCCC1
inactive: DU-145 prostate 107% and 103% | K-562 leukemia 88.5% and 108% | MALME-3M melanoma 100% and 98.6% | MDA-MB-231 breast 107% and 123% | RXF 393 renal 112% | SF-268 CNS 99.8% and 96.9% | SF-295 CNS 105% and 103% | SF-539 CNS 92.1% and 102% | UACC-257 melanoma 104% and 107% | M14 melanoma 102% and 101%

COc1ccc(C(c2cc(OC)c(OC)c(OC)c2)n2ccnc2)cc1O (stereo not given)
active: K-562 leukemia 8% | RXF 393 renal -5.38% | SF-295 CNS -3.02% | SF-539 CNS 9.52% | M14 melanoma 0.908%
inactive: DU-145 prostate 12.9% | MALME-3M melanoma 66.6% | MDA-MB-231 breast 34.8% | SF-268 CNS 39.6% | UACC-257 melanoma 37.8%

C[C@]12CCc3c(ccc4cc(O)ccc34)[C@@H]1C[C@H](O)[C@@H]2O
inactive: DU-145 prostate 108% | K-562 leukemia 105% | MALME-3M melanoma 113% | MDA-MB-231 breast 79.9% | RXF 393 renal 102% | SF-268 CNS 103% | SF-295 CNS 95.3% | SF-539 CNS 102% | UACC-257 melanoma 102% | M14 melanoma 103%

CCN1C(=O)/C(=c2\sc3n(c2=O)C2C(NN=3)N(CC)C(=O)N2CC)c2ccccc21 (stereo not given)
active: DU-145 prostate 7% | K-562 leukemia 7.63% | RXF 393 renal -7.21% | SF-295 CNS 9.43% | SF-539 CNS -20.9%
inactive: MALME-3M melanoma 49.5% | MDA-MB-231 breast 23.9% | SF-268 CNS 61.7% | UACC-257 melanoma 96.5% | M14 melanoma 46.2%

CN(C)c1ccc2nc3ccc(=O)cc-3sc2c1
active: SF-295 CNS 6.09% and -15.3% | M14 melanoma 9.73% and 7.61%
inactive: DU-145 prostate 35.7% and 51.2% | K-562 leukemia 20.4% and 23% | MDA-MB-231 breast 30.4% and 43% | RXF 393 renal 52.2% and 82% | SF-268 CNS 52.9% and 63%
10.3% (inactive) and 1.75% (active): SF-539 CNS
1.88% (active) and 22.1% (inactive): MALME-3M melanoma
-21.8% (active) and 24.8% (inactive): UACC-257 melanoma

Nc1ccc(S(=O)(=O)c2ccc(N)cc2)cc1
inactive: DU-145 prostate 115% and 113% | K-562 leukemia 104% and 144% | MALME-3M melanoma 109% and 121% | MDA-MB-231 breast 108% and 112% | RXF 393 renal 104% and 108% | SF-268 CNS 112% and 108% | SF-295 CNS 94.4% | SF-539 CNS 103% and 97.6% | UACC-257 melanoma 103% and 93.4% | M14 melanoma 101% and 97.5%

CCCCCCCCCCCCCCCCCCOc1cccc(CC(=O)OCC[N+](CC)(CC)CC)c1
active: RXF 393 renal 8.82%
inactive: DU-145 prostate 73.8% | K-562 leukemia 31.8% | MALME-3M melanoma 74.1% | MDA-MB-231 breast 41.4% | SF-268 CNS 61.7% | SF-295 CNS 40.9% | SF-539 CNS 51.1% | UACC-257 melanoma 114% | M14 melanoma 42.3%

CCCCCO/N=C\c1c2c(O)c3c(O)c(C)c4c(c3c1O)C(=O)C(C)(O/C=C\C(OC)C(C)C(OC(C)=O)C(C)C(O)C(C)C(O)C(C)/C=C\C=C(\C)C(=O)N2)O4 (stereo not given)
active: SF-295 CNS 7.23% | UACC-257 melanoma 8.59%
inactive: DU-145 prostate 36% | K-562 leukemia 17.6% | MALME-3M melanoma 41.2% | MDA-MB-231 breast 31.4% | RXF 393 renal 36.6% | SF-268 CNS 31.2% | SF-539 CNS 37.3% | M14 melanoma 28.2%

COC(=O)c1nc(-c2ccc(C)cc2)oc1Sc1ccc(C)cc1
inactive: DU-145 prostate 110% | K-562 leukemia 82% | MALME-3M melanoma 122% | MDA-MB-231 breast 96.1% | RXF 393 renal 108% | SF-268 CNS 103% | SF-295 CNS 114% | SF-539 CNS 96.8% | UACC-257 melanoma 102% | M14 melanoma 93.2%

CCOC(=O)CC1CSC(c2cccc(Cl)c2)=N1 (stereo not given)
inactive: DU-145 prostate 111% | K-562 leukemia 92.9% | MALME-3M melanoma 108% | MDA-MB-231 breast 105% | RXF 393 renal 106% | SF-268 CNS 101% | SF-295 CNS 102% | SF-539 CNS 114% | UACC-257 melanoma 99.1% | M14 melanoma 101%

O=C(CN1C(=O)S/C(=C\C(Cl)=C\c2ccccc2)C1=O)NCCCn1ccnc1
active: K-562 leukemia 5.22% | RXF 393 renal -25.9%
inactive: DU-145 prostate 31.5% | MALME-3M melanoma 25.4% | MDA-MB-231 breast 21.5% | SF-268 CNS 86.7% | SF-295 CNS 79.8% | SF-539 CNS 15.2% | UACC-257 melanoma 75.1% | M14 melanoma 21.3%

CC[C@]1(O)CC2CN(CCc3c([nH]c4ccccc34)C(C(=O)OC)(c3cc4c(cc3OC)N(C=O)[C@H]3[C@@](O)(C(=O)OC)[C@H](OC(C)=O)[C@]5(CC)[C@@H]6C[C@@H]6CN6CC[C@]43[C@@H]65)C2)C1 (stereo not given in full)
inactive: K-562 leukemia 27.5% | MALME-3M melanoma 34.2% | RXF 393 renal 32.9% | SF-268 CNS 15.3% | UACC-257 melanoma 53.2%
active: DU-145 prostate -41.4% | MDA-MB-231 breast -27.5% | SF-295 CNS -4.56% | SF-539 CNS 0.385% | M14 melanoma -31.6%

N=c1c2c(-c3ccccc3)c(-c3ccccc3)oc2ncn1NC(=O)c1cccnc1
inactive: DU-145 prostate 106% | K-562 leukemia 87.8% | MALME-3M melanoma 114% | MDA-MB-231 breast 102% | RXF 393 renal 117% | SF-268 CNS 106% | SF-295 CNS 101% | SF-539 CNS 97.2% | UACC-257 melanoma 105% | M14 melanoma 105%

O=C1C(Nc2ccc(Cl)cc2)=C(I)C(=O)c2ncccc21
inactive: DU-145 prostate 13.6% | RXF 393 renal 41.7% | SF-268 CNS 28.9% | SF-295 CNS 75.2% | UACC-257 melanoma 40.2%
active: K-562 leukemia 8.51% | MALME-3M melanoma -46.5% | MDA-MB-231 breast -46.4% | SF-539 CNS 7.82% | M14 melanoma -3.93%

O=c1c(/C=C/c2ccco2)nnc2sc(Nc3ccc(Cl)cc3)nn12
inactive: DU-145 prostate 111% | K-562 leukemia 97.9% | MALME-3M melanoma 100% | MDA-MB-231 breast 96.4% | RXF 393 renal 114% | SF-268 CNS 103% | SF-295 CNS 105% | SF-539 CNS 90.6% | UACC-257 melanoma 104% | M14 melanoma 101%

O=C1C=C(Nc2ccccc2)c2ncccc2C1=O
active: DU-145 prostate -95.4% | K-562 leukemia -48% | MALME-3M melanoma -91.3% | MDA-MB-231 breast -18% | RXF 393 renal -96.4% | SF-268 CNS -61.9% | SF-295 CNS -97.5% | SF-539 CNS -87.3% | UACC-257 melanoma -97.7% | M14 melanoma -86.3%

COc1cc(/C=C2\C(=O)N(CCCCn3c4ccccc4c(=O)c4ccccc43)c3ccccc32)cc(OC)c1O
inactive: DU-145 prostate 60.4% | K-562 leukemia 15.6% | MALME-3M melanoma 66.3% | MDA-MB-231 breast 70% | RXF 393 renal 70.5% | SF-268 CNS 60.1% | SF-295 CNS 84% | SF-539 CNS 64.3% | UACC-257 melanoma 81.7% | M14 melanoma 52.3%

COc1ccc(/C=N/C2=C(C#N)C(c3ccccc3)c3c(ccc4ccccc34)O2)cc1 (stereo not given)
inactive: DU-145 prostate 24.6% | MALME-3M melanoma 47.5% | MDA-MB-231 breast 33.4% | SF-268 CNS 50.7% | SF-295 CNS 10.9% | UACC-257 melanoma 61.8% | M14 melanoma 11.8%
active: K-562 leukemia 8.18% | RXF 393 renal -8.72% | SF-539 CNS 6.89%

N#Cc1ccccc1OCC(=O)Nc1nc2c(s1)COc1ccccc1-2
inactive: DU-145 prostate 114% | K-562 leukemia 104% | MALME-3M melanoma 107% | MDA-MB-231 breast 102% | RXF 393 renal 101% | SF-268 CNS 104% | SF-295 CNS 79.5% | SF-539 CNS 101% | UACC-257 melanoma 112% | M14 melanoma 105%

CCCN1C(=O)/C(=c2\sc3n(c2=O)C2C(NN=3)N(CC)C(=O)N2CC)c2ccccc21 (stereo not given)
inactive: DU-145 prostate 13.6% | MALME-3M melanoma 45.4% | MDA-MB-231 breast 13.9% | RXF 393 renal 17.3% | SF-268 CNS 58.7% | UACC-257 melanoma 24.5% | M14 melanoma 17.5%
active: K-562 leukemia 9.52% | SF-295 CNS 7.46% | SF-539 CNS -17%

Reference: PubChem BioAssay (NCI)
